Assay outcomes (PubChem BioAssay)
Hsp70 activator = Hsp70 transcriptional activation, primary screen; activation, % at 10 µM; HeLa Hsp70 promoter luciferase reporter, luminescence; scaled: vehicle 0, proteasome-inhibitor control 100%; 0.04% of 200,000 active;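 active = activation above the mean across all tested compounds plus 3 SD, cutoff set per campaign, cut at about 5.5% in these data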
Wee1 stabilizer = blocks degradation of human Wee1 kinase; HeLa Luc-Wee1K328M stability, luciferase luminescence; 100% = proteasome inhibitor MG132 effect; reporter increase, % at 5 µM; 1.2% of 220,000 active; AID 1321;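 active = activation above the mean of all tested compounds plus 3 SD, set per screening run, cut at about 8.8% in these data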;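 note: cells exposed to compound for 20 h before luminescence read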
Target sequence (P30291 whole entry K328M): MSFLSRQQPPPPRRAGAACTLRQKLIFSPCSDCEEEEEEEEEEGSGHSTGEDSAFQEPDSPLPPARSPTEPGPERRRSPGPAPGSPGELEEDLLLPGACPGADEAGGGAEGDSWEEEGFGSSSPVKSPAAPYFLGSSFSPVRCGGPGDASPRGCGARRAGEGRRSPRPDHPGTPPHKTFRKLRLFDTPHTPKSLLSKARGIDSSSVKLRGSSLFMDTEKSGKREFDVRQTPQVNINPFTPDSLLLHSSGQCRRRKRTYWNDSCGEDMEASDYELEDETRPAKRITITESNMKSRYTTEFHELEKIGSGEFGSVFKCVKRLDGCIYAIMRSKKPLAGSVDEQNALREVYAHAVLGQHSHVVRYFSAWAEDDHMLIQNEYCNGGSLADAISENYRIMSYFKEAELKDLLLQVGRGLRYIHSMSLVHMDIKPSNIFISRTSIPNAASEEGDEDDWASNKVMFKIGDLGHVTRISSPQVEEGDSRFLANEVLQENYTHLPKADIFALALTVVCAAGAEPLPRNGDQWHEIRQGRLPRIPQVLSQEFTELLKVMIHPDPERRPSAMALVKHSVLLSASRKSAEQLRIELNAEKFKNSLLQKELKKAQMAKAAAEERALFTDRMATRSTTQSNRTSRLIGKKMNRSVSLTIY
DTT redox prof = compounds producing H2O2 with reducing agent – biochemical, NIH compound library profiling, artefact control for MLSCN library redox annotation, primary screen | 0.03% of 200,000 active | DTT-dependent redox cycling H2O2, phenol red/HRP absorbance; 100% = 100 µM peroxide control, 0% = buffer | activation, % at 10 µM;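 active = activation of at least 50% relative to the plate's high and low controls in the primary single-dose screen; inactive = activation below 50%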;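 note: compound incubated with DTT at 0.8 mM final as the reducing agent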
p97 ATPase inh = human p97 ATPase inhibition. recombinant p97 ATPase, Kinase-Glo ATP luminescence, 3 h. inhibition, % at 8 µM. 0.42% of 220,000 active. AID 1481; in the data active = inhibition above about 15%
HSV augment = increases HSV replication in cells; maximum fold increase; HSV replication augmentation in cells, fold increase; AID 1956; 0.005% of 220,000 active; in the data active = maximum fold increase above about 1.5; tested in PC3 cells
Wee1 degr conf = human Wee1 degradation inhibition, confirmation; shares compounds with Wee1 stabilizer; HeLa Luc-Wee1K328M degradation, luminescence; vehicle 0%, proteasome-blocked wells 100%; activation, % at 5 µM; 4% of 1,100 active; AID 1410; in the data active = activation above about 8.9%
Each line names hits and unclear results; the compound was inactive in the other large screens (follow-up assays come after a bar, where shown). Only some compounds are listed: those with a hit (about 1.6% of all), similar ones and a draw of the others.

CC1CC(C)CN(C(=S)SCc2nc(N)nc(Nc3ccccc3)n2)C1 (configuration not stated)	Wee1 stabilizer 12 (no result: Hsp70 activator, DTT redox prof) | Wee1 degr conf inactive
COc1cccc(N(CC(=O)N/N=C(\C)c2cccs2)S(C)(=O)=O)c1	Wee1 stabilizer 38.0 | Wee1 degr conf inactive
CSc1nccc(Oc2cncc(Cl)c2)n1	Wee1 stabilizer 16.8 | Wee1 degr conf inactive
CCc1cc(C(=O)NCCN(C)C)cs1	none
O=S(=O)(c1ccc(N2CCCCCC2)nc1)N1CCCC1	Wee1 stabilizer 13 | Wee1 degr conf inactive
CC(=O)C1=NN(c2ccccc2)C(c2ccc3c(c2)OCO3)N1c1ccc(N2CCOCC2)cc1 (configuration not stated)	none
CCCC(=O)N1CCN(c2ccc(NC(=O)C(C)(C)C)cc2Cl)CC1	none
CCCc1ccc(OCc2ccccc2)c2c(=O)cc(C(=O)OCC)oc12	none (no result: Hsp70 activator, DTT redox prof)
CN(CCc1ccccn1)C(=S)Nc1ccc(Cl)c(Cl)c1	Wee1 stabilizer 15 | Wee1 degr conf inactive
COc1ccc(CCN2C(=O)N(c3ccc(OC)cc3)C(=O)C2CC(=O)Nc2ccccc2)cc1 (configuration not stated)	Wee1 stabilizer 21 | Wee1 degr conf inactive
CCCC(=O)N1CCN(c2ccc(NC(=O)c3cccs3)cc2Cl)CC1	Wee1 stabilizer 16 | Wee1 degr conf inactive
CC(=O)c1cccc(NC(=O)C2CC(c3ccc(F)cc3)=NO2)c1 (configuration not stated)	Wee1 stabilizer 25.5 | Wee1 degr conf inactive
CN(Cc1nc(-c2cnccn2)no1)CC(O)c1ccccc1 (configuration not stated)	Wee1 stabilizer 12 | Wee1 degr conf inactive
CCSc1nnc(NC(=O)c2cc(C)nc3ccccc23)s1	Wee1 stabilizer 11 | Wee1 degr conf inactive
O=C(Nc1nnc(-c2ccncc2)o1)c1ccccc1	Wee1 stabilizer 22 | Wee1 degr conf inactive
O=C(NC1CCCCC1)NC1CC2CCC(C1)N2C(=O)NC1CCCCC1 (configuration not stated)	Wee1 stabilizer 15 | Wee1 degr conf inactive
CCCCNS(=O)(=O)c1ccc(NC(=O)Cc2ccccc2[N+](=O)[O-])cc1	Wee1 stabilizer 14.0 | Wee1 degr conf inactive
CCCCN(C)CCCNC(=O)CS(=O)Cc1nc(-c2ccc(OC)c(OC)c2)oc1C (configuration not stated)	Wee1 stabilizer 12.9 | Wee1 degr conf inactive
COc1cc(-c2nc3ccccn3c2/N=C/c2ccccc2)ccc1O	Wee1 stabilizer 67.5 | Wee1 degr conf inactive
COc1ccc(-n2ncc3c(N4CCC(C(N)=O)CC4)ncnc32)cc1	none
N#Cc1ccc(/C=C\c2nccc3c2[nH]c2ccccc23)cc1	none
CC1=C(C)CS(=O)N(S(=O)(=O)c2ccccc2)C1 (configuration not stated)	Wee1 stabilizer 11 | Wee1 degr conf inactive
N#Cc1c(C(F)(F)F)cc(C2CC2)[nH]c1=O	Wee1 stabilizer 15 | Wee1 degr conf inactive
C=C(C)CN(CC)C(=O)CCc1nnc(CCCc2ccccc2)o1	none
O=C(Nc1ccc(O)cc1)c1c(O)c2c([nH]c1=O)CCCC2	Wee1 stabilizer 14 | Wee1 degr conf inactive
CCC(C)(C)NC(=O)C(c1ccncc1)N(Cc1cccs1)C(=O)Cn1nnc2ccccc21 (configuration not stated)	none
CCCCNCCCOc1cccc(Cl)c1Cl	Wee1 stabilizer 11 | Wee1 degr conf inactive
COc1ccc(-n2nc([N+](=O)[O-])c(=NCCc3ccc(C)cc3)n2O)cc1	Wee1 stabilizer 25 | Wee1 degr conf inactive
Cc1ccc(S(=O)(=O)CCC(=O)OCC(=O)NC(N)=O)cc1	Wee1 stabilizer 14 (no result: Hsp70 activator, DTT redox prof) | Wee1 degr conf inactive
CCc1nc(SCC(=O)N2CCCc3ccccc32)c2oc3ccccc3c2n1	none
O=C(NNc1c2ccccc2nc2ccccc12)c1cccc(O)c1	none
COc1cc(N/N=C(\C)c2ccc(N)cc2)nc(-c2ccccc2)n1	Wee1 stabilizer 12 | Wee1 degr conf inactive
Cc1nc(NNC(=O)c2ccc(Cl)cc2Cl)cc(-c2ccccc2)n1	Wee1 stabilizer 11 | Wee1 degr conf inactive
Cc1ccc(C(=O)Nc2nnc(-c3ccncc3)o2)cc1	none
CCCCCC(=O)Nc1cccc(C2=NOC3(C2)C[C@H](C(N)=O)N(C(=O)CC#N)C3)c1 (some centres not stated)	none (no result: Hsp70 activator, Wee1 stabilizer, DTT redox prof, p97 ATPase inh)
Cc1ccc(Nc2c(-c3ccco3)nc3nc(C)cc(C)n23)cc1	Wee1 stabilizer 31 | Wee1 degr conf inactive
COC(=O)C1=C(C(=O)OC)C(c2cc(Cl)ccc2O)c2sc(=O)[nH]c2S1 (configuration not stated)	HSV augment inconclusive
Cc1ccc(C(=O)CSc2nc3ccccc3c(=O)[nH]2)cc1	Wee1 stabilizer 21 | Wee1 degr conf inactive
O=C(/C=N/O)NCCN1CCCCC1	none
CCOC(=O)c1[nH]c(C)c(CN(CCc2ccccc2)S(C)(=O)=O)c1C	none
CCOC(=O)c1[nH]c2c(c1-c1ccccc1)C(=O)CC(c1ccc(OC)c(OC)c1)C2 (configuration not stated)	Wee1 stabilizer 20 | Wee1 degr conf inactive
C=CCn1c(SCc2cc(=O)n3cc(C)ccc3n2)nnc1-c1ccc(F)cc1	Wee1 stabilizer 15 | Wee1 degr conf inactive
COc1ccc(-c2cc(=O)oc3cc(OCC(C)=O)ccc23)cc1	Wee1 stabilizer 17 | Wee1 degr conf inactive
CC(=O)Nc1ccc(C(=O)Nc2ccc(S(=O)(=O)N3CCCC3)cc2)cc1	none
CCNc1nc(SC(C)C(=O)Nc2ccccc2)nc(N(C)C)n1 (configuration not stated)	none (no result: HSV augment)
COc1ccc(OC)c(NC(=O)C2CC(=O)N(CCc3ccccc3)C2)c1 (configuration not stated)	none
COc1cc(C)c(C)cc1S(=O)(=O)N1CCN(Cc2ccccc2)CC1	Wee1 stabilizer 14 | Wee1 degr conf inactive
O=C(N/N=C/c1ccc(F)cc1)c1cc(-c2ccc3c(c2)OCO3)n[nH]1	none (no result: Hsp70 activator, DTT redox prof)
CC(C)(C)c1ccc(C2(C)NC(=O)N(CC(=O)Nc3ccc4c(c3)OCO4)C2=O)cc1 (configuration not stated)	Wee1 stabilizer 14.1 | Wee1 degr conf inactive
COc1cccc(/C=N/Nc2ccc(S(=O)(=O)O)cc2)c1O	Wee1 stabilizer 18 | Wee1 degr conf inactive
COc1ccc(COc2cc(-c3cccc(OC)c3)nc3ccc(NC(C)=O)cc23)cc1	none
O=C(O)c1ccccc1N1C(=O)C2C3CCC(C3)C2C1=O (configuration not stated)	none
Cc1ccc(CN2CCSc3ccc(C(=O)N4CCN(c5ncccn5)CC4)cc32)cc1	none
CCc1ccc(C(=O)CSc2nc3ccccc3c(=O)[nH]2)cc1	none
Cc1ccc2nc(NCc3ccccc3)[nH]c2c1	Wee1 stabilizer 17 | Wee1 degr conf 29
Cc1cc(C)n2nc(C(=O)Nc3cccnc3)nc2n1	Wee1 stabilizer 13 | Wee1 degr conf inactive
Cc1ccc(S(=O)(=O)N2CCN(C(=O)CN3CCN(C)CC3)C2)cc1	none
